B-score data for 100 molecules are collected here from PubChem BioAssay AID626 (Vanderbilt High Throughput Screening Facility, 2007).

The campaign covered roughly 64,000 compounds. About 1,900 (3%) were called active. The sample as a whole holds a higher share of actives than the screen did. Values without a mark were called inactive.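 Rule for the calls: active = fluorescence rise, raw or as B-score row- and column-corrected plate score, outside the 99.7% band of its plate's samples, either direction; inactive = the rest.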

This assay has as its system Muscarinic acetylcholine receptor M1. The assay is described as follows: direct activation of M1 receptor calcium signal – CHO-M1 cells, Fluo-4 calcium, agonist mode, primary screen (AID 626). The note with it: Fluo-4 calcium fluorescence, at 10 µM, hits give high values.
`CC(=O)c1ccc(N2C(=NC(=O)C(C)C)SC3CS(=O)(=O)CC32)cc1` (stereo not given): the B-score is -0.587. The figure for `O=C1c2ccccc2C(Nc2ccc3c(c2)OCCO3)N1Cc1ccco1` (stereo not given) is 0.847; for `CCOC(=O)CSc1nc2c(sc(=S)n2CCc2ccccc2)c(=O)n1Cc1ccco1` it is 7.17 (active). The figure for `COc1ccc(C)cc1NC(=O)c1[nH]c(C)c(C(C)=O)c1C` is 1.04. The figure for `CCOC(=O)c1sc(NC(=O)CSc2ncccn2)c(C#N)c1C` is 0.288.

Take `O=C(Nc1ccccc1N1CCN(c2ccccc2)CC1)c1cccc(F)c1`: the B-score is -0.048. With `NS(=O)(=O)c1ccc(NS(=O)(=O)/C=C/c2ccccc2)cc1`, the B-score was -0.0855. For the molecule `Cn1c(=O)c(=O)n(C)c2cc(S(=O)(=O)NCCc3ccccc3)ccc21`, the B-score is 0.704. Under `COC(=O)Nc1ncc(CN2C(=O)c3ccccc3C2=O)s1` stands 0.171.

Take `O=S(=O)(Nc1ccccn1)c1ccc(Oc2ccccc2)cc1`: the B-score is -0.897.

Regarding `Cn1c(SCC(=O)c2cccs2)nnc1-c1ccco1`, the B-score is -0.304. The figure for `Cc1cccc2cc(CN(Cc3cccs3)C(c3nnnn3C3CCCC3)C(C)C)c(=O)[nH]c12` (stereo not given) is -0.692; for `CCC1(C)Cc2c(sc3nc4n(c(=O)c23)CCCS4)CO1` (stereo not given) it is -0.146. As for `Fc1ccc2[nH]c3c(N4CCSCC4)ncnc3c2c1`, the B-score was 12.1 (active). The figure for `Cc1cc(NC(=O)COC(=O)c2ccc(F)c(S(=O)(=O)N3CCOCC3)c2)no1` is 0.164; for `CCOC(=O)CNC(=O)CN1C(=O)CCSc2ccccc21` it is -0.158. Consider `O=C(Nc1ccccc1C(=O)N1CCOCC1)C1CCC(=O)N1C1CCCC1` (stereo not given), for which the B-score was 0.307. Under `CCC(=O)Nc1ccc(C(=O)Nc2ccc3c(c2)C(=O)N(CC2CCCO2)C3=O)cc1` (stereo not given) stands 0.81. Regarding `CC(=O)N(CN1C(=O)C2CC=CCC2C1=O)c1cccc(Cl)c1` (stereo not given), the B-score is -1.96. In the case of `COC(=O)c1cn(-c2ccccc2)nc1-c1cccnc1`, the B-score was -1.56. Under `CCOC(=O)C1CCCN(Cc2nc(N)nc(Nc3ccc(C)cc3)n2)C1` (stereo not given) stands 35.2 (active); under `CN1CCN(c2ccc(NC(=O)COc3ccc(Cl)cc3Cl)cc2)CC1`, -0.55. Under `CC(C)(C)c1ccc(NC(=O)NCc2ccco2)cc1` stands 0.39. The figure for `COc1ccc2oc(=O)c(C(=O)O)cc2c1` is -0.167; for `O=C1c2ccccc2-c2ncnc3c(N4CCOCC4)cc(N4CCOCC4)c1c23` it is 2.4 (active); for `COc1ccc(-c2cn3ccsc3n2)cc1` it is 0.708.

In the case of `CCOc1ccc(C2C(C(=O)O)c3ccccc3C(=O)N2CCN2CCOCC2)cc1` (stereo not given), the B-score was 0.0396. In the case of `COc1cccc(N2CC(C(=O)Nc3c(C)cccc3C)CC2=O)c1` (stereo not given), the B-score is -0.0783. The figure for `O=S(=O)(N1CCOCC1)N1CCN(c2ccccc2F)CC1` is 0.0546; for `COc1cc2c(cc1OC)C(c1ccc(C)o1)CC(=O)N2` (stereo not given) it is 0.00289. Under `COc1ccccc1N1CCN(C(=O)c2cn(-c3ccccc3)nc2-c2cccnc2)CC1` stands 5.33 (active); under `CSCCC(NC(=O)c1ccc(=O)n(C)n1)c1nc2ccccc2[nH]1` (stereo not given), -1.57. The figure for `COc1cc(C(=O)Nc2nccs2)cc(OC)c1OC` is 1.84.

Consider `O=C(CSc1nnc(Cn2cnc3ccccc32)o1)c1ccccc1`, for which the B-score is 2.49 (active). The figure for `Cn1c(=O)c2c(nc(NCCc3ccccc3)n2Cc2ccccc2)n(C)c1=O` is -0.39. Under `CC(C)C(NC(=O)OCc1ccccc1)C(=O)OCC(=O)N1C(C)CCCC1C` (stereo not given) stands -0.582; under `COc1cccc2c(C)c(C(=O)O)[nH]c12`, -2.07 (active); under `Cc1ccc(SCCN2C(=O)NC(C)(C)C2=O)cc1`, 0.397. As to `c1cnc(NC2C3CC4CC(C3)CC2C4)nc1` (stereo not given), the B-score was 2.24. Under `CC(=O)Nc1ccc(S(=O)(=O)N2CCN(CCCOc3cc(C)ccc3C)CC2)cc1` stands -0.692; under `CCOc1ccc2[nH]c(=O)c(CN(Cc3nnnn3CCc3ccccc3)CC3CCCO3)cc2c1` (stereo not given), 1.96; under `CCOc1cc(-c2nc3cc(C)ccn3c2NCC2CCCO2)ccc1O` (stereo not given), 5.56 (active). As for `Cc1noc(C)c1C(=O)OCC(=O)/C=C1\N(C)c2ccccc2C1(C)C`, the B-score is -1.21. Under `CCOc1ccc2nc(NCCNS(=O)(=O)c3ccccc3)c(C#N)cc2c1` stands -0.354; under `COc1cc(NS(=O)(=O)c2ccccc2)ccc1-n1nc(C)cc1C`, -0.04; under `CC1=NC2(CCCc3c2no[n+]3[O-])N(O)C1(C)C` (stereo not given), -0.303. With `N#C/C=C\Oc1ccc(Cl)cc1N`, the B-score was 0.000464. The figure for `O=C1CCCN1CCCNc1ncnc2c1[nH]c1ccccc12` is -0.55. Turning to `Cc1nc2sc(C(c3ccco3)N3CCC4(CC3)OCCO4)c(O)n2n1` (stereo not given), the B-score was -0.0511. Under `COc1ccccc1-n1nnnc1S(=O)(=O)Cc1ccc(Cl)cc1` stands 0.986; under `CCCN1CC=C2C(C#N)=C(N)C(C#N)(C#N)C(c3cc(OC)ccc3OC)C2C1` (stereo not given), 47 (active); under `CC(C)(C)NC(=O)c1cc(NC(=O)c2ccco2)cc(NC(=O)c2ccco2)c1`, 4.57. For `O=C(CSCc1cccs1)N1CCCC1`, the B-score was 4.57 (active). For `O=C(CSc1nnc(-c2ccco2)n1-c1ccccc1)NCCc1ccccc1`, the B-score is 0.164. On to `CC1CCN(Cc2nc3c(c(=O)n(C)c(=O)n3C)n2CCc2ccccc2)CC1`, for which the B-score was 0.945. As for `O=C(Nc1ccc2c(c1)OCCO2)c1ccncc1`, the B-score is -0.637. Under `COCCOC(=O)C1=C(C)NC(=O)CC1c1cc2c(cc1Br)OCO2` (stereo not given) stands 0.114; under `OCCCN1c2ccccc2Nc2nnc(-c3ccccc3)cc21`, 2.37. The figure for `COc1ccccc1Cc1nc(-c2ccc(C)cc2)no1` is 3.86 (active); for `COc1cc2c(cc1NC(=O)CN1CCN(S(=O)(=O)c3ccc(F)cc3)CC1)oc1ccccc12` it is -1.04.

As to `Cc1cc(=O)cc(C)[nH]1`, the B-score is -0.0108.

As for `CCC1=C(C(=O)OC)C(c2cc(OC)ccc2OC)C(C#N)=C(N)O1` (stereo not given), the B-score is -0.762. Regarding `CCOC(=O)C1CCCN(C(=O)c2ccc(CS(=O)(=O)c3ccc(Br)cc3)o2)C1` (stereo not given), the B-score is -2.11 (active). Under `CCOC(=O)N1CC=C2C(C#N)=C(N)C(C#N)(C#N)[C@H](c3cccs3)[C@H]2C1` stands 3.8.

On to `Cc1ccccc1CN1CCN(C(=O)c2cccc(F)c2)CC1`, for which the B-score was -0.152. Regarding `O=C(NCCSc1ccccc1)c1ccco1`, the B-score is 0.47. Under `COc1ccc(N2CCN(C(=O)CSc3nc4cc(OC)c(OC)cc4cc3C#N)CC2)cc1` stands -0.487; under `Cc1cccc(C)c1NC(=O)N1CC=C(n2c(=O)[nH]c3ccccc32)CC1`, 1.14. In the case of `CN(C)/C=C/c1c(C#N)c(=O)ncn1Cc1ccccc1`, the B-score was 1.01. Under `O=S(=O)(NCC1CCCO1)c1ccc2ccccc2c1` (stereo not given) stands 0.554; under `COc1ccccc1NC1=NC2(CCCC2)N=C(N)N1`, 0.458. The figure for `COc1ccc(-c2nnco2)cc1OC` is 0.77. Under `O=C(O)c1ccc(COCC(F)(F)F)cc1` stands 3 (active); under `Cc1nc2nc(CSc3nc4ccccc4s3)cc(=O)n2[nH]1`, 0.684. Take `N#CC1=C(N)C(C#N)(C#N)[C@H](c2ccsc2)[C@H]2COCC=C12`: the B-score is 3.35 (active). Under `Cc1oc(CC(C)C)c(CN2CCCC2)c1C(=O)O` stands 0.845.

Regarding `COc1ccc(CNC(=O)c2cc3c(=O)n4ccccc4nc3n(CC3CCCO3)c2=N)cc1` (stereo not given), the B-score was 0.00619.

For the molecule `COc1ncnc2c1N=C1CC(C)(C)CC(N)=C1S2`, the B-score is 39.7 (active). The figure for `O=C(O)c1ccc(COc2c(F)c(F)cc(F)c2F)o1` is 0.494; for `CC(=O)Nc1cccc(Oc2cc(C#N)c(C#N)cc2N2CCOCC2)c1` it is 0.0039.

As to `COc1ccccc1CNC(=O)C1CCCN(S(=O)(=O)c2cccc3cccnc23)C1` (stereo not given), the B-score was 0.00364.

With `O=C(COc1cccc(-n2cnnn2)c1)NCCC1=CCCCC1`, the B-score was -0.532. For `CN1C(=O)c2ccc(NC(=O)C3CCCCC3)cc2C1=O`, the B-score was -1.25. Consider `COc1ccccc1NC(=O)CSc1nnc(Cn2nnc(-c3ccccc3)n2)n1-c1ccccc1`, for which the B-score was 2.12 (active). Under `Cn1c(=O)c2c(ncn2CC(=O)N2CCN(c3ccccc3)CC2)n(C)c1=O` stands 0.437. Under `COc1ccc(C(c2nnnn2C2CCCCC2)N2CCN(c3ccccc3F)CC2)cc1` (stereo not given) stands -0.721; under `O=C(Nc1ccccc1-c1nnn(CC(=O)N2CCN(c3ccccc3)CC2)n1)c1cccs1`, -0.15. Turning to `O=C(C1CCC1)N1CCc2cc(S(=O)(=O)NCc3cccnc3)ccc21`, the B-score was -2.04. Under `O=C(NCCN1CCOCC1)c1c(F)c(F)c(F)c(F)c1F` stands 0.102; under `Cc1ccc(S(=O)(=O)Nc2ccc3ncccc3c2)cc1`, 3.16 (active); under `COc1ccccc1N1CCN(C(=O)c2cc(-c3ccc(Cl)c(Cl)c3)on2)CC1`, -0.0802.

Turning to `Cc1ccc(Cc2nc(-c3cccc(C)c3)no2)cc1`, the B-score was -0.177.

Take `CCC(=O)N(Cc1cc2cc(OC)ccc2[nH]c1=O)c1ccccc1C`: the B-score was -0.55. Take `Cc1cccc2cc(C#N)c(N3CCCC3)nc12`: the B-score is 1.26. With `COCCNC(=O)C(c1ccc(C)o1)N(Cc1cccs1)C(=O)c1snc(C(N)=O)c1N` (stereo not given), the B-score was 2.74 (active). The figure for `COc1ccc(CC(=O)Nc2nc3n(n2)C(c2ccccc2)CC(=O)N3)cc1OC` (stereo not given) is 1.86; for `CC1(C)CC(CCC(=O)Nc2ccccc2Cl)C(=O)O1` (stereo not given) it is 0.285; for `O=C(c1ccco1)N(Cc1nc2ccccc2c(=O)[nH]1)C1CCCC1` it is 1.19. The figure for `O=C(CN1CCOCC1)Nc1ccc(NC(=O)CN2CCOCC2)c(Cl)c1` is -0.0117; for `CCOc1ccc(CN(Cc2ccco2)C(c2cccs2)c2nnnn2C(C)(C)C)cc1` (stereo not given) it is 17.1 (active).
